Read-out in assay [1]: E-selectin (Homo sapiens) (UniProt P16581)
Nature of the assay: BSK_SAg_Eselectin: BioMAP Diversity Plus: SAg Assay for Eselectin Biomarker Activity (AID 2283091). The following applies: primary human HUVEC with PBMC; actives raise or lower the signal. In a few lines:
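E-selectin ELISA readout at 24 h post-dosing in human umbilical vein endothelial cell/PBMC co-culture; gain or loss of signal fitted relative to DMSO baseline.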

Read-out in assay [2]: Monokine induced gamma interferon (MIG), CXCL9 (gene 4283)
The assay can be described thus: BSK_SAg_MIG: BioMAP Diversity Plus: SAg Assay for Monokine induced gamma interferon (MIG) Biomarker Activity (AID 2283092). The conditions noted are these: primary human HUVEC with PBMC; actives raise or lower the signal. In a few lines: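 Endothelial cells and PBMC were co-cultured, exposed to test chemicals, and sampled 24 h later. MIG was measured by ELISA, and responses were fitted in both directions relative to DMSO.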

Assay [3] is described as follows: BSK_SAg_PBMCCytotoxicity: PBMC Cytotoxicity Assessment in the BioMAP Diversity Plus: SAg Assay (AID 2283093).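 Also: fitted both ways against DMSO so a hit may be loss or gain of signal.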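 As to AC50: PBMC superantigen activated with SEB plus TSST-1 one hour after compound addition.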 The following applies: primary human HUVEC with PBMC. In a few lines:
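PBMC viability by Alamar Blue reduction, fluorescence read at 546/580 nm after 6 h dye exposure. Cells were dosed 1 h before SEB plus TSST-1 activation (20 ng/mL final each), then held 90 h; endothelial/PBMC human co-culture.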

Read-out in assay [4]: Interleukin-8 (IL8), CXCL8 (gene 3576)
Nature of the assay: BSK_SAg_IL8: BioMAP Diversity Plus: SAg Assay for Interleukin-8 (IL8) Biomarker Activity (AID 2283094). The following applies: primary human HUVEC with PBMC; actives raise or lower the signal. The method, boiled down:
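Chemicals were dosed onto a human endothelial–PBMC co-culture, and IL-8 was quantified by ELISA after 24 h. Both increases and decreases were fitted relative to DMSO.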

Assay [5] can be described thus: BSK_SAg_Proliferation: Cell Proliferation Assessment in the BioMAP Diversity Plus: SAg Assay (AID 2283095).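 Also: relative cell number as total protein by SRB absorbance in sub-confluent culture.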 The following applies: primary human HUVEC with PBMC. The method, boiled down: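 Absorbance of sulforhodamine B at 560 nm reports total protein in a human vascular endothelial/PBMC co-culture after 96 h chemical exposure. Gain or loss of signal is fitted in both directions against DMSO.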

The nature of assay [6]: BSK_SAg_SRB: Viability Assessment in the BioMAP Diversity Plus: SAg Assay (AID 2283096).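 Also: cells read one day after compound addition; hits may be either gain or loss of signal compared with DMSO.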 The following applies: primary human HUVEC with PBMC. The method, boiled down:
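Compounds were added to a human vascular co-culture of umbilical vein endothelium and PBMC. After 24 h, parallel cultures were fixed with 10% TCA, stained with 0.1% sulforhodamine B and read at 560 nm. Gain or loss of signal was fitted relative to DMSO.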

Assay [7] deals with rat CYP2A2, Cyp2a2 (gene 24895) (UniProt P15149). Nature of the assay: NVS_ADME_rCYP2A2: NovaScreen (NVS) CYP450-related Enzyme Activity (ADME) Assay for rat CYP2A2 (AID 2283116; active = hit-call score of the fitted dose curve at least 0.9, where 1 is the maximum). In a few lines: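 Compounds first tested in duplicate at 10 uM, then in singleton concentration series up to 20 uM when over threshold. Activity of the recombinant enzyme read by fluorescence at 0.2 h, normalised to acetonitrile vehicle.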
Sequence of rat CYP2A2, Cyp2a2 (gene 24895) (P15149 whole entry, looked up): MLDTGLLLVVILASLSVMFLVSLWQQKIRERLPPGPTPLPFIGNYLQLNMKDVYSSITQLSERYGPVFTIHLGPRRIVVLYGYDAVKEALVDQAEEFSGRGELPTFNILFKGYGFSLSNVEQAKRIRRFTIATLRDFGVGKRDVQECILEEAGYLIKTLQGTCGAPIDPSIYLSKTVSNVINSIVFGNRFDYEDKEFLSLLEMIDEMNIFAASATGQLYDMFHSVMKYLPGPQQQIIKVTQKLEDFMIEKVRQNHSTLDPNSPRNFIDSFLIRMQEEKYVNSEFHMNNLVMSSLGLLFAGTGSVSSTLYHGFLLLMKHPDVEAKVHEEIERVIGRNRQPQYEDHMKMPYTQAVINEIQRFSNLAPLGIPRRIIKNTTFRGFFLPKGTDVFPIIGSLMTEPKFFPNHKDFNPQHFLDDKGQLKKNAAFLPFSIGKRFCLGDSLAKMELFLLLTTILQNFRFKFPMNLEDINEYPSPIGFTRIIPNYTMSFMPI

In the next assay the test system is rat CYP2B1, gene 24300. The assay can be described thus: NVS_ADME_rCYP2B1: NovaScreen (NVS) CYP450-related Enzyme Activity (ADME) Assay for rat CYP2B1 (AID 2283117; active = hit-call score of the fitted dose curve at least 0.9, where 1 is the maximum). In a few lines: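 Cell-free fluorescence enzyme assay, recombinant rat CYP2B1, 0.75 h after dosing. Single-concentration duplicates at 10 uM preceded concentration series (max 20 uM) for actives; acetonitrile as negative-control baseline.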

Assay [8] concerns the target human CYP2C9, CYP2C9 (gene 1559) (UniProt P11712). The assay can be described thus: NVS_ADME_hCYP2C9: NovaScreen (NVS) CYP450-related Enzyme Activity (ADME) Assay for human CYP2C9 (AID 2283108; active = hit-call score of the fitted dose curve at least 0.9, where 1 is the maximum). In a few lines: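 Recombinant human CYP2C9 expressed in SF9 cells, fluorogenic substrate, fluorescence read 0.75 h after dosing. Chemicals first run in duplicate at 10 uM, with actives followed in concentration series; loss of signal versus acetonitrile baseline.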

The target of assay [9] is human CYP2B6, CYP2B6 (gene 1555) (UniProt P20813). The assay can be described thus: NVS_ADME_hCYP2B6: NovaScreen (NVS) CYP450-related Enzyme Activity (ADME) Assay for human CYP2B6 (AID 2283101; active = hit-call score of the fitted dose curve at least 0.9, where 1 is the maximum). In a few lines:
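Cell-free recombinant enzyme assay with a fluorogenic substrate; fluorescence intensity read 1 hour after dosing. Loss of signal relative to acetonitrile negative control indicates inhibition. Primary screen run in duplicate at 10 uM, actives then tested in concentration series.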

Assay [10] has as its target human CYP1A2, CYP1A2 (gene 1544) (UniProt P05177). Nature of the assay: NVS_ADME_hCYP1A2: NovaScreen (NVS) CYP450-related Enzyme Activity (ADME) Assay for human CYP1A2 (AID 2283102; active = hit-call score of the fitted dose curve at least 0.9, where 1 is the maximum;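 as to AC50: potency for inhibition since loss of fluorescence marks reduced CYP1A2 activity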). In a few lines: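 Fluorescence-intensity enzyme activity read-out, taken 0.5 h post-dosing, using insect-cell-derived recombinant CYP1A2 and specific fluorescent substrate. Acetonitrile served as negative control/baseline. Single-concentration duplicate screen at 10 uM, then concentration-response follow-up.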

In assay [11] the target is Cytochrome P450 2C19 (Homo sapiens) (UniProt P33261). The assay can be described thus: NVS_ADME_hCYP2C19: NovaScreen (NVS) CYP450-related Enzyme Activity (ADME) Assay for human CYP2C19 (AID 2283113; active = hit-call score of the fitted dose curve at least 0.9, where 1 is the maximum;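 also: potency for inhibition seen as loss of fluorescent signal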). The method, boiled down:
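Recombinant insect-cell-expressed enzyme, fluorescent substrate, 1 h after chemical addition, fluorescence intensity. Baseline = acetonitrile vehicle; activity scored as signal loss. Primary HTS single concentration 10 uM, duplicate; actives retested in concentration series.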

For assay [12], the target named is rat CYP1A2, Cyp1a2 (gene 24297) (UniProt P04799). The assay can be described thus: NVS_ADME_rCYP1A2: NovaScreen (NVS) CYP450-related Enzyme Activity (ADME) Assay for rat CYP1A2 (AID 2283115; active = hit-call score of the fitted dose curve at least 0.9, where 1 is the maximum). In a few lines: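 Primary testing ran in duplicate at 10 uM, with actives re-tested across concentration series. Fluorescence intensity from substrate turnover by recombinant protein, measured 1 hour post-dosing, with signal loss scored against acetonitrile vehicle.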
Sequence of rat CYP1A2, Cyp1a2 (gene 24297) (P04799 whole entry, looked up): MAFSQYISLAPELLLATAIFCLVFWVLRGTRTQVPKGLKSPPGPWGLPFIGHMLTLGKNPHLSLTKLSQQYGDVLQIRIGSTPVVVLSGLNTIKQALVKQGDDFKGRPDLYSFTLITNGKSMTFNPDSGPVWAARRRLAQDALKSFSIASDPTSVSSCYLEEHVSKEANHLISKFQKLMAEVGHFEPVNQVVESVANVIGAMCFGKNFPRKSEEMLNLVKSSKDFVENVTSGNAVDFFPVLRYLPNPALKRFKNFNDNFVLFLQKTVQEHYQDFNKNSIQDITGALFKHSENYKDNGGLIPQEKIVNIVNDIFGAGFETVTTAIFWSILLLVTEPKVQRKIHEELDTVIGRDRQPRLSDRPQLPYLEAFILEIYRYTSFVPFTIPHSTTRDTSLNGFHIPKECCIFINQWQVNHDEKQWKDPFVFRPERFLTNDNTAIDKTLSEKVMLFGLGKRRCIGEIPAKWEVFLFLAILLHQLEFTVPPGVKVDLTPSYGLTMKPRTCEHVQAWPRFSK

The target of assay [13] is human CYP2D6, CYP2D6 (gene 1565) (UniProt P10635). The assay can be described thus: NVS_ADME_hCYP2D6: NovaScreen (NVS) CYP450-related Enzyme Activity (ADME) Assay for human CYP2D6 (AID 2283107; active = hit-call score of the fitted dose curve at least 0.9, where 1 is the maximum). In a few lines:
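Fluorescence intensity read 1 h post-dosing; insect-cell-expressed recombinant protein with fluorogenic substrate, no cells. Activity is scored as signal loss relative to acetonitrile baseline, first at a single 10 uM concentration in duplicate, then as concentration series for confirmed actives.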

The target in assay [14] is human CYP19A1, CYP19A1 (gene 1588) (UniProt P11511). Nature of the assay: NVS_ADME_hCYP19A1: NovaScreen (NVS) CYP450-related Enzyme Activity (ADME) Assay for human CYP19A1 (AID 2283098; active = hit-call score of the fitted dose curve at least 0.9, where 1 is the maximum). In a few lines:
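Fluorescence intensity read-out; activity taken as signal loss relative to acetonitrile vehicle. Extracted enzyme, specific substrate, no cells, 0.5 h exposure. Duplicate single-point screen at 10 uM, then concentration–response follow-up for actives.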

Consider 8 compounds from PubChem BioAssay (EPA / NIEHS).

As usually defined, the AC50 is the concentration giving half of the maximal activity seen.

Each structure is given as a SMILES string. Several values for one entry are separate records, joined by “and”; a condition that tells them apart may be missing. Identical values can stand only once. Results filed as inconclusive are left out. Activity calls are given as the source filed them. The calls were made as follows, unless noted: active = hit-call score of the fitted dose curve at least 0.9, where 1 is the maximum; inactive = score below 0.9.

Sequence of E-selectin (Homo sapiens) (P16581 whole entry, looked up): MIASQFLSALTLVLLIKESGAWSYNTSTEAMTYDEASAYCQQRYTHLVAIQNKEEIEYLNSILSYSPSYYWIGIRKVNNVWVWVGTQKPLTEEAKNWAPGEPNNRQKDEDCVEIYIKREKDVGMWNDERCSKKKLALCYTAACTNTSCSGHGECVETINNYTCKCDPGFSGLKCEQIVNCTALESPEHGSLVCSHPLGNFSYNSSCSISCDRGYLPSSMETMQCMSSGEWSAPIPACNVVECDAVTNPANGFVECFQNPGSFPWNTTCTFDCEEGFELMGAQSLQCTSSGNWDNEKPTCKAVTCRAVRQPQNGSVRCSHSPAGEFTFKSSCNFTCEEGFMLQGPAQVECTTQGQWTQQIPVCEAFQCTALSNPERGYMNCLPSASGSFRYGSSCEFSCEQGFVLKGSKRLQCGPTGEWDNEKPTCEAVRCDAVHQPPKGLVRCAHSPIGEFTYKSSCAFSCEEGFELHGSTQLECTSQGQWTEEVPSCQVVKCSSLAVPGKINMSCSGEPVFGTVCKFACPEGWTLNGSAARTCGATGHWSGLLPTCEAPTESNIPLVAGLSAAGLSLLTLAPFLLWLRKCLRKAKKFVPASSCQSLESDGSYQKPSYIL
Sequence of human CYP2C9, CYP2C9 (gene 1559) (P11712 whole entry, looked up): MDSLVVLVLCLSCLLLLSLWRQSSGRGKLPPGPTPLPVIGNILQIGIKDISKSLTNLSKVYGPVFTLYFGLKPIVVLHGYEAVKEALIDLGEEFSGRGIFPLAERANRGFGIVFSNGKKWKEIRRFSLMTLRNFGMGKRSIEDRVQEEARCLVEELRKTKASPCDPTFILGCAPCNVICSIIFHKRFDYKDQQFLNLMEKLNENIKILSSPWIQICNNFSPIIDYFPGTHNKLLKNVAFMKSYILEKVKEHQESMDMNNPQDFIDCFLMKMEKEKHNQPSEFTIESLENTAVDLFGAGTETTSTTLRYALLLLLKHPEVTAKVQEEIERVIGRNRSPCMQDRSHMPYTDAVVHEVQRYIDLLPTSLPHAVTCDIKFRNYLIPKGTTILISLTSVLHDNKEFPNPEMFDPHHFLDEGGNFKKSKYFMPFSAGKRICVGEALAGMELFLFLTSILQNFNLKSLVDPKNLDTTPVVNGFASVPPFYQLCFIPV
Sequence of human CYP1A2, CYP1A2 (gene 1544) (P05177 whole entry, looked up): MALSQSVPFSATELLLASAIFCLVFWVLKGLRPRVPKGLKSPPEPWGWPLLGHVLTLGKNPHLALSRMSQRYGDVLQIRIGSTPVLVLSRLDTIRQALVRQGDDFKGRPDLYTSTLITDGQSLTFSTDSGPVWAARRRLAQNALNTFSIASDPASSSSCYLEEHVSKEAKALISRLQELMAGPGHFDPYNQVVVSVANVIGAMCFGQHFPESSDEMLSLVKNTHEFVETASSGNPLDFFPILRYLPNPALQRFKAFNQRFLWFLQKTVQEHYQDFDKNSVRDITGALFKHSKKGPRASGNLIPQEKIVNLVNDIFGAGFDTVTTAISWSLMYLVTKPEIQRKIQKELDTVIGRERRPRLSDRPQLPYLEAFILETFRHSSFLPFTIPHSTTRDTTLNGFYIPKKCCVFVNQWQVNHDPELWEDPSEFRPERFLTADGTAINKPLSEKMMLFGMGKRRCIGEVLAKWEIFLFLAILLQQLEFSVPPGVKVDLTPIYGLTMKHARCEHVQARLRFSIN
Sequence of human CYP19A1, CYP19A1 (gene 1588) (P11511 whole entry, looked up): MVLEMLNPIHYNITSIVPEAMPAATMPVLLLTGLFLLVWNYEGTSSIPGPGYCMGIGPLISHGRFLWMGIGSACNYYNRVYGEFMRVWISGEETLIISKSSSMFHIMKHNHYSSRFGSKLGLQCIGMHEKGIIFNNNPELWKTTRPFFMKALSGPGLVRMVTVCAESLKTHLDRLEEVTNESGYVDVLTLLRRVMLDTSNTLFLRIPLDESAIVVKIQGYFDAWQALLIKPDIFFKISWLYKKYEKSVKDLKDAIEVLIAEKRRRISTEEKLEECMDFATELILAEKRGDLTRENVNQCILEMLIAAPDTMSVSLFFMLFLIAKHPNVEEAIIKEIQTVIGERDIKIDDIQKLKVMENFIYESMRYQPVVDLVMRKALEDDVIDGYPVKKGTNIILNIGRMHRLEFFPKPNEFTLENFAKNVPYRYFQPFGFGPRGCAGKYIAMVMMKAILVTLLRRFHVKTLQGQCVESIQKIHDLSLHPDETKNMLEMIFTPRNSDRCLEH
Sequence of human CYP2B6, CYP2B6 (gene 1555) (P20813 whole entry, looked up): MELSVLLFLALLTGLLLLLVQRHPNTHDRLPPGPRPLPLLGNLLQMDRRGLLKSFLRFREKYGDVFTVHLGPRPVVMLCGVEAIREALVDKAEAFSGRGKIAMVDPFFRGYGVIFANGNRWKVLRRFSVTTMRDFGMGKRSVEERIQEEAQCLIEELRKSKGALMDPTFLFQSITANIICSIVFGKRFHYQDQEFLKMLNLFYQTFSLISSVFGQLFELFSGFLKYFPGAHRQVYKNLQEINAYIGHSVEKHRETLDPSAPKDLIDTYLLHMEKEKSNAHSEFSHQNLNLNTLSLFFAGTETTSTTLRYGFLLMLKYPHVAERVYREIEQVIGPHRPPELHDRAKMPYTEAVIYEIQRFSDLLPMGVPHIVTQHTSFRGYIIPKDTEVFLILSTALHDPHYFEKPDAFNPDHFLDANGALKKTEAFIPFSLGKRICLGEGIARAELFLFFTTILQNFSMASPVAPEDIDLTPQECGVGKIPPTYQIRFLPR
Sequence of human CYP2D6, CYP2D6 (gene 1565) (P10635 whole entry, looked up): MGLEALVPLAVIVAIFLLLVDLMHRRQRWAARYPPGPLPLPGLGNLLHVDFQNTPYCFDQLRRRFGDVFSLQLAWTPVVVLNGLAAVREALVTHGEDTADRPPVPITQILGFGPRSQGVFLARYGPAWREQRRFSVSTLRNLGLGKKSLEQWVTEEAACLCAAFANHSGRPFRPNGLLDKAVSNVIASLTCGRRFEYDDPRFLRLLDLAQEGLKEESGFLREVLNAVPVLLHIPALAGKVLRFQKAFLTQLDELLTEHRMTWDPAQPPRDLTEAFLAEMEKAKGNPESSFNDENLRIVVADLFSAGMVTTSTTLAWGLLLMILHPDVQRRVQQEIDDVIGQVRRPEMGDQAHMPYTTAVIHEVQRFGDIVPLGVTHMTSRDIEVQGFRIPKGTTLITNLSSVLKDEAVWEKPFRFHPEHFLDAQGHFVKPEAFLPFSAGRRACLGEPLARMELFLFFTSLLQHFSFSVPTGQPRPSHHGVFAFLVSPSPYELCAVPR

Take `CC(C)N(C(=O)SCC(Cl)=C(Cl)Cl)C(C)C`: the AC50 was 31.8 µM (active) in [1]; 36.7 µM (active) in assay [2]; 36.5 µM (active) in assay [3]; 31 µM (active) in [4]; 38 µM (active) in assay [5]; 31.5 µM (active) in [6]. Also, the outcome is “inactive” in [7] and “inactive” with rat CYP2B1, gene 24300.
Take `CCOP(=S)(OCC)OC(Cl)C(Cl)(Cl)Cl` (stereo unspecified): the AC50 was 31.2 µM (active) in [1]; 29.9 µM (active) in [3]; 25.9 µM (active) in assay [4]; 33.5 µM (active) in assay [5]; 13 µM (active) in [6]; 10 µM (active) in assay [8]. Further, the result in assay [2] was inactive.
`CCCSP(=O)(OCC)Oc1ccc(Br)cc1Cl` (stereo unspecified): the AC50 in assay [1] was 25.5 µM (active); in assay [2], 36.5 µM (active); in assay [3], 32.9 µM (active); in assay [4], 26.3 µM (active); in assay [5] it was 29.3 µM (active); in [6], 11.7 µM (active). The AC50 was 11.3 µM (active) in assay [9], 5.19 µM (active) in [10], 7.09 µM (active) in assay [8] and 10 µM (active) in [11]. The compound was classed as inactive in assay [12].
For `COP(=O)(OC)OC(Br)C(Cl)(Cl)Br` (stereo unspecified), the AC50 is 22.7 µM (active) in [1]; 36.8 µM (active) in assay [2]; 14.7 µM (active) in [3]; 22.9 µM (active) in assay [4]; 7.28 µM (active) in assay [5]; 30.4 µM (active) in assay [6]. Besides, the AC50 in [11] is 7.79 µM (active). Further, the result in assay [13] and in [8] was inactive.
As to `CON=C(C(=O)OC)c1ccccc1CON=C(C)c1cccc(C(F)(F)F)c1`, the AC50 in assay [1] is 2.08 µM (active); in assay [2], 8.87 µM (active); in assay [3], 1.59 µM (active); in [4], 3.2 µM (active); in [5], 3.9 µM (active); in assay [6], 3.82 µM (active). Also, the AC50 in assay [11] was 2.26 µM (active).
As to `CCOP(=S)(OCC)Oc1cc(C)nc(C(C)C)n1`, the outcome in assay [1], in assay [2], in [3], in assay [4], in assay [5] and in assay [6] was inactive. The call in [14] was inactive. Also, the AC50 in assay [11] is 4.82 µM (active).
Regarding `CC(=NC#N)N(C)Cc1ccc(Cl)nc1`, the result in assay [1], in assay [2], in assay [3], in [4], in assay [5] and in assay [6] was inactive. In assay [11], the AC50 is 10 µM (active).
With `O=[N+]([O-])c1cc(C(F)(F)F)c(Cl)c([N+](=O)[O-])c1Nc1ncc(C(F)(F)F)cc1Cl`, the AC50 is 1.51 µM (active) and 2.65 µM (active) in assay [1]; 3.49 µM (active) and 2.45 µM (active) in [2]; 814 nM (active) and 2.03 µM (active) in [3]; 1.81 µM (active) and 3.64 µM (active) in [4]; 318 nM (active) and 526 nM (active) in assay [5]; 3.84 µM (active) in assay [6]. Moreover, the figures for the AC50 in assay [8] and in [11] were 1.84 µM (active) and 1.39 µM (active), respectively. The compound was classed as inactive in assay [10].
